These results are taken from the supplement of paper PMC10600219.

Where “and” joins values, the source holds several entries; their conditions need not be identical. Equal values may be shown once. Where a name gives a salt, the structure may show the parent alone. Whole data set: some 2,800 compounds, median “cell viability relative to vehicle” near 1.1, cut for the lowest 2% near 0.19. The sample as a whole holds a higher share of the lowest values than the screen did.

The assay deals with NCI-H2228 parental. Description: cell viability relative to vehicle (fraction of vehicle); NCI-H2228 is an ALK-positive lung cancer line and DTP means drug-tolerant persister; higher = less growth inhibition. Conditions: 100 nM; treatment time 6 days. The procedure, abridged:
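The 3114-agent TargetMol anti-cancer compound library was tested at 100 nM for 6 days on parental NCI-H2228 cells and on persister cells derived with 1000 nM of a targeted drug for 13 days. ATP readout by the CellTiter-Glo 3D Cell Viability Assay gave cell viability relative to DMSO vehicle-treated cells.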
Regarding `Cn1cc(CNCC2CCN(c3ncc(C(=O)NO)cn3)CC2)c2ccccc21` [Quisinostat], the cell viability came out at 0.159.
Turning to `CN1CCc2c(c3ccccc3n2Cc2ccc(C(=O)NO)cc2)C1` [Tubastatin A HCl], the cell viability came to 1.02.
Then `Cn1cc(C[C@@H](N)C(=O)O)c2ccccc21` [Indoximod], with 1.11; and `CCCN1CCN(c2ccc(C(=O)NC3(C(=O)NCC#N)CCCCC3)cc2)CC1` [Balicatib], with 1.07; and `CC(C)=CCC[C@](C)(O)[C@H]1CC[C@]2(C)[C@@H]1[C@H](O)C[C@@H]1[C@@]3(C)CC[C@H](O)C(C)(C)[C@@H]3[C@@H](O[C@@H]3O[C@H](CO)[C@@H](O)[C@H](O)[C@H]3O[C@@H]3O[C@@H](C)[C@H](O)[C@@H](O)[C@H]3O)C[C@]12C` [Ginsenoside Rg2], with 1.15.
As to `CCCCCCCCOC(=O)c1cc(O)c(O)c(O)c1` [Octyl gallate], the cell viability stood at 1.03.
Take `CC[C@@](C)(Nc1ccnc(-c2c[nH]c3ncccc23)n1)C(=O)NCC(F)(F)F` [Decernotinib]: the cell viability worked out at 1.12.
Then `O=C(Nc1cccc(Cl)c1)Nc1ncc(CCNc2ncnc3ccsc23)s1` [SNS-314 Mesylate], with 0.126.
Regarding `COc1cc2ncnc(Nc3cccc(Cl)c3)c2cc1OC`, the cell viability turned out to be 0.877.
For `COc1cc(/C=C/C(=O)OC[C@H]2O[C@H](O[C@]3(CO)O[C@H](CO)[C@@H](O)[C@@H]3OC(=O)/C=C/c3cc(OC)c(O)c(OC)c3)[C@H](O)[C@@H](O)[C@@H]2O)cc(OC)c1O` [3,6'-Disinapoyl sucrose] the value was 0.963.
Then `Fc1ccc(-n2cc(CCCCN3CCC4(CC3)OCc3ccccc34)c3ccccc32)cc1` [Siramesine hydrochloride], with 1.13.
As to `COc1cccc(-c2cc(F)ccc2[C@H]2Cc3nc(N)nc(C)c3C(=O)N2)n1`, the cell viability stood at 0.171.
Regarding `COc1ccc(-c2cc3c(C)nc(N)nc3n([C@H]3CC[C@H](OCCO)CC3)c2=O)cn1`, the cell viability was 0.485.
As to `Oc1ccc(-c2cc(=S)ss2)cc1` [Desmethylanethol trithione], the cell viability worked out at 1.03.
Then `Cc1cc(C#N)c(N)s1` [2-Amino-5-methyl-3-thiophenecarbonitrile], with 0.811.
Then `COCCNc1cc(NC(=O)N2CCCc3cc(CN4CCN(C)CC4=O)c(C=O)nc32)ncc1C#N` [Roblitinib], with 1.13; and `COc1ccc2[nH]c(C(=O)c3ccccc3)cc2c1`, with 0.197; and `O=C(CCCCCCNC(=O)c1cnc(N(c2ccccc2)c2ccccc2Cl)nc1)NO` [Citarinostat], with 1.03.
For `CC(C)c1cc(-c2n[nH]c(=O)n2-c2ccc3c(ccn3C)c2)c(O)cc1O` [Ganetespib] the value was 0.118; for `CC[C@@]1(O)C(=O)OCc2c1cc1n(c2=O)Cc2cc3cc(O)ccc3nc2-1` [Hydroxy Camptothecine], 0.0691; for `CCc1c2c(nc3ccc(O)cc13)-c1cc3c(c(=O)n1C2)COC(=O)[C@]3(O)CC`, 0.0693.
For `CC[C@@]1(O)C(=O)OCc2c1cc1n(c2=O)Cc2cc3c(CN(C)C)c(O)ccc3nc2-1` [Topotecan hydrochloride], the cell viability came to 0.0837.
Then `CCc1c2c(nc3ccc(OC(=O)N4CCC(N5CCCCC5)CC4)cc13)-c1cc3c(c(=O)n1C2)COC(=O)[C@]3(O)CC` [Irinotecan], with 0.939.
In the case of `CCc1c2c(nc3ccc(OC(=O)N4CCC(N5CCCCC5)CC4)cc13)-c1cc3c(c(=O)n1C2)COC(=O)[C@]3(O)CC` [Irinotecan hydrochloride trihydrate], the cell viability amounted to 1.11.
As to `CC[C@@]1(O)C(=O)OCc2c1cc1n(c2=O)Cc2cc3cc(O)ccc3nc2-1` [10-Hydroxycamptothecin], the cell viability is 0.0838.
Turning to `CC(C)C(C(=O)O)N1C(=O)C(=Cc2ccc(Br)cc2)SC1=S` (stereo unspecified), the cell viability was determined as 1.04.
Turning to `COc1ccc(-c2oc3cc(O)cc(O)c3c(=O)c2O)cc1` [kaempferide], the cell viability was 1.13.
For `OC[C@H]1O[C@@H](Oc2cc(O)cc(/C=C/c3ccc(O[C@@H]4O[C@H](CO)[C@@H](O)[C@H](O)[C@H]4O)cc3O)c2)[C@H](O)[C@@H](O)[C@@H]1O` [Mulberroside A] the value was 1.07; for `N[C@@H](CO)C(=O)O` [serine], 1.06.
For `COc1ccc(C(=C2C(=O)Nc3ccccc32)c2ccc(OC)cc2)cc1` the value was 1.05.
As for `CN(C)C(=S)NN=C(c1ccccn1)c1ccccn1`, the cell viability was found to be 0.212.
Then `C/C(=N\NC(=S)N1CCC1)c1ccccn1`, with 0.136; and `S=C(N/N=C1/CCCc2cccnc21)N1CCN(c2ccccn2)CC1`, with 1.09.
Then `COc1cc(OC)cc(C(=O)Nc2ccc(Cl)c(-c3nc4ccc(N(C)C)cc4[nH]3)c2)c1` [HhAntag], with 1.03; and `NC(=O)c1ccc(OCCCN2CC3CCCC3C2)cc1` (stereo unspecified), with 1.17.
Then `COc1c(Nc2ncc(Cl)c(N[C@H]3[C@@H](C(N)=O)[C@@H]4C=C[C@H]3C4)n2)ccc2c1CC[C@@H](N1CCOCC1)CC2`, with 0.799; and `Cc1[nH]c2ccccc2c1CCNC(=O)c1cccs1`, with 1.06; and `Cc1[nH]c2ccccc2c1CCNCc1ccc(/C=C/C(=O)NO)cc1` [Panobinostat], with 0.094.
On to `CN(C)Cc1ccc(S(=O)(=O)n2ccc(/C=C/C(=O)NO)c2)cc1` [Resminostat hydrochloride], for which the cell viability turned out to be 1.02.
For `CC(C)c1cc2c(c(O)c1O)[C@@]13CCCC(C)(C)[C@@H]1C[C@@H]2OC3=O` [Carnosol] the value was 1.04; for `O=C1C=C2C=C[C@@H](O)[C@H](O)[C@H]2O1` [griffonilide], 1.11.
Regarding `N=C(NCCCCCCNC(=N)NC(=N)Nc1ccc(Cl)cc1)NC(=N)Nc1ccc(Cl)cc1` [Chlorhexidine hydrochloride], the cell viability stood at 0.965.
On to `N=C(NCCCCCCNC(=N)NC(=N)Nc1ccc(Cl)cc1)NC(=N)Nc1ccc(Cl)cc1` [Chlorhexidine], for which the cell viability was determined as 1.08.
Consider `N#CN=C(NCCCCCCOc1ccc(Cl)cc1)Nc1ccncc1`, for which the cell viability turned out to be 0.0557.
For `CN1CCN(C(=O)C2C(C(=O)O)[C@H]3CC[C@@H]2O3)CC1` (stereo partly specified) the value was 0.955; for `O=C1CSc2ccccc2N1Cc1cccc(C(F)(F)F)c1`, 1.04; for `OC[C@@H](O)[C@@H](O)[C@@H](O)[C@@H](O)CO` [Allitol], 1.13.
Then `Cn1cc(-c2nc(N[C@@H]3CCCC[C@@H]3N)c(F)c3c2C(=O)NC3)cn1` [TAK-659 hydrochloride], with 1.01; and `Nc1nc(Cl)nc2c1ncn2[C@@H]1O[C@H](CO)[C@@H](O)[C@@H]1F` [Clofarabine], with 0.151.
Then `Nc1nc(F)nc2c1ncn2[C@@H]1O[C@H](CO)[C@@H](O)[C@@H]1O` [Fludarabine], with 1.12; and `Nc1nc(Cl)nc2c1ncn2[C@H]1C[C@H](O)[C@@H](CO)O1` [Cladribine], with 0.201; and `NS(=O)(=O)Oc1ccc2c3c(c(=O)oc2c1)CCCCC3` [Irosustat], with 1.04.
With `O=C(O)c1ccc(S(=O)(=O)NC2CCCCC2)cc1`, the cell viability is 0.986 and 1.12.
On to `CC(C)c1cc(C(=O)N2Cc3ccc(CN4CCN(C)CC4)cc3C2)c(O)cc1O` [Onalespib], for which the cell viability was determined as 0.29.
For `C[C@@H](Oc1cc(-n2cnc3ccc(CN4CCN(C)CC4)cc32)sc1C(N)=O)c1ccccc1C(F)(F)F` the value was 0.156; for `COc1ccc(CC(C)(C)NC[C@H](O)c2cc(O)cc3c2OCC(=O)N3)cc1` [Olodaterol], 0.923.
As for `Cc1ccc(/C=C2\CNC/C(=C\c3ccc(C)cc3)C2=O)cc1`, the cell viability was 1.06.
Take `c1ccc(CNc2ccccc2)cc1` [N-Phenylbenzylamine]: the cell viability came to 1.16.
Consider `Cc1cc(O)c(-c2ccc(C(C)CN)cc2)c2c1[nH]c(=O)c1sccc12` (stereo unspecified), for which the cell viability was 0.116.
Then `COC(=O)c1ccc(O)c(OC)c1` [Methyl Vanillate], with 1.18.
For `Cn1c(=O)n(-c2ccc(C(C)(C)C#N)cc2)c2c3cc(-c4cnc5ccccc5c4)ccc3ncc21` [Dactolisib] the value was 0.258; for `COc1ccc(-c2ccc3ncc4c(c3c2)n(-c2ccc(N3CCNCC3)c(C(F)(F)F)c2)c(=O)n4C)cn1`, 0.172.
Take `CCC(=O)N1CCN(c2ccc(-n3c(=O)ccc4cnc5ccc(-c6cnc7ccccc7c6)cc5c43)cc2C(F)(F)F)CC1` [Torin 1]: the cell viability came to 0.306.
Then `NC(=O)c1ccc2nc(-c3ccc(Oc4ccc(Cl)cc4)cc3)[nH]c2c1`, with 0.996; and `Nc1ccc(Cl)cc1C(=O)O` [2-Amino-5-chlorobenzoic acid], with 1.16; and `Cc1nc(Nc2ncc(C(=O)Nc3c(C)cccc3Cl)s2)cc(N2CCN(CCO)CC2)n1` [Dasatinib monohydrate], with 0.77.
Regarding `Cc1cc(Nc2cc(N3CCN(C)CC3)nc(/C=C/c3ccccc3)n2)n[nH]1`, the cell viability stood at 0.803.
Then `Cc1nc(Nc2ncc(C(=O)Nc3c(C)cccc3Cl)s2)cc(N2CCN(CCO)CC2)n1` [Dasatinib], with 0.872; and `Cc1cc(Nc2cc(N3CCN(C)CC3)nc(Sc3ccc(NC(=O)C4CC4)cc3)n2)n[nH]1` [Tozasertib], with 0.158.
Then `O=C(O)c1ccc(CN2C[C@@H]3C[C@H]2CN3Cc2ccc(Oc3ccc(-c4ncco4)cc3)cc2)cc1` [Acebilustat], with 1.05; and `CN1C(=O)C(C)(C)Oc2c(-c3cn(C)c(=O)c4[nH]ccc34)cc(S(C)(=O)=O)cc21`, with 0.935; and `C(=N\NC1=NCCN1)/c1c2ccccc2c(/C=N/NC2=NCCN2)c2ccccc12` [Bisantrene], with 1.01.
For `CC(C)=CCc1cc(-c2coc3cc(O)ccc3c2=O)ccc1O` [Neobavaisoflavone] the value was 1.17.
In the case of `CC(=O)NCCC(=O)O`, the cell viability came to 0.856.
Then `COc1cc(/C=C2/SC(=S)NC2=O)ccc1OCC(=O)O`, with 1.1; and `COc1cc(C(=O)NC2CCN(C)CC2)ccc1Nc1ncc2c(n1)N(C1CCCC1)CC(F)(F)C(=O)N2C`, with 0.171; and `CC[C@@H]1C(=O)N(C)c2cnc(Nc3ccc(C(=O)N[C@H]4CC[C@H](N5CCN(CC6CC6)CC5)CC4)cc3OC)nc2N1C(C)C` [Volasertib], with 0.192.
As for `CC[C@@H]1C(=O)N(C)c2cnc(Nc3ccc(C(=O)NC4CCN(C)CC4)cc3OC)nc2N1C1CCCC1`, the cell viability amounted to 0.167.
Regarding `CCOc1cc(N2CCC(O)CC2)ccc1Nc1ncc2c(n1)N(C1CCCC1)CCC(=O)N2C`, the cell viability was 1.15.
For `CCOc1cc(C(=O)N2CCC(N3CCN(C)CC3)CC2)ccc1Nc1ncc2c(n1)N(C1CCCC1)c1ccccc1C(=O)N2C`, the cell viability was 1.23.
For `COc1cc(C(=O)N2CCC(N3CCN(C)CC3)CC2)ccc1Nc1ncc2c(n1)N(C)c1ccccc1C(=O)N2C` the value was 1.11.
